# Tests used:
# Type in all cases: functional
# [1] = target: Solute carrier family 2, facilitated glucose transporter member 1 (Homo sapiens) (UniProt P11166); assay: ST_JUDE_LEISH: Cytotoxicity at 2uM final concentration against transgenic Leishmania Mexicana promastigotes LmGLUT1 that are glucose transport deficient and complemented with the human glucose transporter GLUT1. Activity is measured by DNA content using SYBR green in vitro
# [2] = target: Hexose transporter 1 (Plasmodium falciparum) (UniProt O97467); assay: ST_JUDE_LEISH: Cytotoxicity at 2uM final concentration against transgenic Leishmania Mexicana promastigotes LmPfHT that are glucose transport deficient and complemented with the Plasmodium falciparum hexose transporter. Activity is measured by DNA content using SYBR green in vitro
# [3] = target: Glucose transporter (Leishmania mexicana) (UniProt O61059); assay: ST_JUDE_LEISH: Cytotoxicity at 2uM final concentration against transgenic Leishmania Mexicana promastigotes LmGT2 that are glucose transport deficient and complemented with the L. Mexicana glucose transporter 2. Activity is measured by DNA content using SYBR green in vitro
# Solute carrier family 2, facilitated glucose transporter member 1 (Homo sapiens), sequence (P11166 whole entry): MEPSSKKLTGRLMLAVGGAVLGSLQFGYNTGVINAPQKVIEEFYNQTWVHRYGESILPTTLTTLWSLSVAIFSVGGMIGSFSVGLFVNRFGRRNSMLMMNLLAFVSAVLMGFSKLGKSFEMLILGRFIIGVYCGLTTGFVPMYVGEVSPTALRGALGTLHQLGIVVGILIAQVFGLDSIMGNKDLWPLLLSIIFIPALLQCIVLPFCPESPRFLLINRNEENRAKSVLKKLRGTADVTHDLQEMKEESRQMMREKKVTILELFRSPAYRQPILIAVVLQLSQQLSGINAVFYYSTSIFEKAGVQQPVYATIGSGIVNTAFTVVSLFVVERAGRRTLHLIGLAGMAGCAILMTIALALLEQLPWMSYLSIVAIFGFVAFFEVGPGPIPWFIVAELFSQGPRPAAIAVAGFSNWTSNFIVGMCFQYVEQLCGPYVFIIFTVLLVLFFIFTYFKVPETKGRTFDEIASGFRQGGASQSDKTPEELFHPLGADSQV
SMILES,inhibition [1] [%],inhibition [2] [%],inhibition [3] [%]
Cc1cccc2nc(-c3ccc(-c4ccc(CN5CC(C)OC(C)C5)cc4)cc3)[nH]c12 (stereo unspecified),4.48,3.58,0.01
CCCCOC(=O)C1=C(C)NC2=C(C(=O)CC(c3ccc(OC)c(OC)c3)C2)C1c1ccc(O)cc1 (stereo unspecified),10.4,1.48,3.3
CCNc1cc(C(=O)N[C@@H](Cc2ccccc2)[C@H](O)CNC2CCC(C)(C)C2)cc(N2CCCCS2(=O)=O)c1 (stereo partly specified),2.05,2.29,2.37
O=S(=O)(c1ccc(Cl)cc1Cl)N1CCCCC(c2ccc(C(F)(F)F)cc2)=N1,0.38,0.43,1.07
CN1CCCC(OC(=O)c2ccccc2)C1 (stereo unspecified),4.26,3.71,3.1
COc1cc(C(F)(F)F)nc2c(CNCCCNc3cc(=O)c4ccccc4[nH]3)scc12,0.84,0.13,0.55
CN(C)CCCOc1cccc(CCNCc2cccc(Oc3ccc(Cl)cc3)c2)c1,2.64,2.34,0
CCCNC(=O)C1Cc2cc(OC)c(OC)cc2C2(N1)C(=O)N(Cc1cccc(OC)c1)c1ccccc12 (stereo unspecified),-1.15,0.36,-0.47
CC1CCC2(CC1)NC(N)=NC(=N)N2OCCCCCCCCO (stereo unspecified),6.99,4.43,2.52
CC(C)CNCc1cccc(-c2cccc(CN(CCN(C)C)C(=O)NCCc3ccccc3)c2)c1,-1.09,-0.75,-4.18
O=C(Nc1cccc(-c2cc3ccccc3[nH]2)c1)C1CCN(Cc2ccccc2O)CC1,10.3,9.31,8.56
O=C(Nc1nc2ccc(Cl)cc2s1)c1csnn1,-1.77,-1.39,-5.77

# Reference: ChEMBL document CHEMBL3433997, “St. Jude Leishmania screening dataset” (2016)
